Targets with a hit are over-represented here; the source holds about 6,500 in all. About 2% of all pairs of compound and target were hits.
compound: COC(=O)C#Cc1ccccc1 [methyl 3-phenylpropiolate]; experiment: log2 ratio of iodoacetamide-alkyne labeling of the cysteine site, DMSO over compound (competition); higher = stronger covalent engagement of the cysteine by the compound, active = 1 or more; conditions: 500 µM; treatment time 1 h; system: HEK293T cell lysate
Outline: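 Reporter intensities give each cysteine's log2 competition ratio as the mean of control channels over the mean of compound channels. The samples were HEK293T lysate (2 mg/mL) given vehicle or electrophile (500 µM, 1 h, ambient temperature), then iodoacetamide alkyne (1 h), followed by click coupling to sCIP-TMT reagents, pooling, trypsin digestion overnight at 37 °C, streptavidin enrichment, acid elution, Orbitrap Eclipse LC-MS/MS with FAIMS and FragPipe quantification. Duplicate channels and three replicates were run, and cysteines quantified in only one replicate were discarded.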

Sequence of UniProt Q9NVI1 (Q9NVI1 whole entry, looked up): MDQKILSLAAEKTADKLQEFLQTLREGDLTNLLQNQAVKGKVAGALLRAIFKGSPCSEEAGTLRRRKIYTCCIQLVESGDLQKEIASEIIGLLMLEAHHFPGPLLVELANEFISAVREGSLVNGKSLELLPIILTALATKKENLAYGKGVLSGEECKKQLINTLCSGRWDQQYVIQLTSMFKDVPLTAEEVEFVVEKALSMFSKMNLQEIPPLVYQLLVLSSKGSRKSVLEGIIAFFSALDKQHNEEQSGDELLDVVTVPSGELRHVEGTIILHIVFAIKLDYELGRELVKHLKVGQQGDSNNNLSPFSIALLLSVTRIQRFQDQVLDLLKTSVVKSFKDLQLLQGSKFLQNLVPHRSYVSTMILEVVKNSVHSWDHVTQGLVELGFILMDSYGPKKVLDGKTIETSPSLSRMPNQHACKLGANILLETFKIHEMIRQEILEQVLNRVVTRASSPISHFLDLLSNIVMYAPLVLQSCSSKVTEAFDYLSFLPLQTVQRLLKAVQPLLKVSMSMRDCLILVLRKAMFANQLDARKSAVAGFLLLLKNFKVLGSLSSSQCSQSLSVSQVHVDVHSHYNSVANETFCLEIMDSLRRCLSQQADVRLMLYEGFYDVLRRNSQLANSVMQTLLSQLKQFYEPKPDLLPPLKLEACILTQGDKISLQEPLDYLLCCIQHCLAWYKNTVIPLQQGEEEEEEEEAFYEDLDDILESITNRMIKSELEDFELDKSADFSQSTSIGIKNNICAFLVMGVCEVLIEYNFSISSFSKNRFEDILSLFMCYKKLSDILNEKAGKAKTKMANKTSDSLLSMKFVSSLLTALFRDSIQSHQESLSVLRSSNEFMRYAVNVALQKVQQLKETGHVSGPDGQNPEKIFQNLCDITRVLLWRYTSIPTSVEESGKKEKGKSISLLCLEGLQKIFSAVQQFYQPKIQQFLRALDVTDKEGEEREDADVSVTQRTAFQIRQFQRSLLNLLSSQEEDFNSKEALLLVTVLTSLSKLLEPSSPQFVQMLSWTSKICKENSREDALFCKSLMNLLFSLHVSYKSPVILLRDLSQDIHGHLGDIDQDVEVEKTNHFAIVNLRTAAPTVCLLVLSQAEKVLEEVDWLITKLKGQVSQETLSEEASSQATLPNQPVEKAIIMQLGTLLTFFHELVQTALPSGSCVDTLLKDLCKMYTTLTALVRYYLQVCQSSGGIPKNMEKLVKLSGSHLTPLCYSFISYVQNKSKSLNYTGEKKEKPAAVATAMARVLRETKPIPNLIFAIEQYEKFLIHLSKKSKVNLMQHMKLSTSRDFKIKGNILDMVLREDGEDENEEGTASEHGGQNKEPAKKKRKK
Sequence of UniProt Q9Y2S7 (Q9Y2S7 whole entry): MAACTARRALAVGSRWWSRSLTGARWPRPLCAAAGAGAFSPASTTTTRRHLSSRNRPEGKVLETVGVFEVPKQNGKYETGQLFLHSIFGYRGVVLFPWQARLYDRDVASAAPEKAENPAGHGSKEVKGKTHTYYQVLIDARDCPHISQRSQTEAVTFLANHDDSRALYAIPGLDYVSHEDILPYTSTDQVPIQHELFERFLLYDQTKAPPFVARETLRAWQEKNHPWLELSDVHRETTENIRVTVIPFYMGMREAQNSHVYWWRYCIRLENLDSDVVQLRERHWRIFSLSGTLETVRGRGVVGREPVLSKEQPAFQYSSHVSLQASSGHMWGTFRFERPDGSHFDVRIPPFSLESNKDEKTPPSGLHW
Sequence of UniProt Q9H694 (Q9H694 whole entry): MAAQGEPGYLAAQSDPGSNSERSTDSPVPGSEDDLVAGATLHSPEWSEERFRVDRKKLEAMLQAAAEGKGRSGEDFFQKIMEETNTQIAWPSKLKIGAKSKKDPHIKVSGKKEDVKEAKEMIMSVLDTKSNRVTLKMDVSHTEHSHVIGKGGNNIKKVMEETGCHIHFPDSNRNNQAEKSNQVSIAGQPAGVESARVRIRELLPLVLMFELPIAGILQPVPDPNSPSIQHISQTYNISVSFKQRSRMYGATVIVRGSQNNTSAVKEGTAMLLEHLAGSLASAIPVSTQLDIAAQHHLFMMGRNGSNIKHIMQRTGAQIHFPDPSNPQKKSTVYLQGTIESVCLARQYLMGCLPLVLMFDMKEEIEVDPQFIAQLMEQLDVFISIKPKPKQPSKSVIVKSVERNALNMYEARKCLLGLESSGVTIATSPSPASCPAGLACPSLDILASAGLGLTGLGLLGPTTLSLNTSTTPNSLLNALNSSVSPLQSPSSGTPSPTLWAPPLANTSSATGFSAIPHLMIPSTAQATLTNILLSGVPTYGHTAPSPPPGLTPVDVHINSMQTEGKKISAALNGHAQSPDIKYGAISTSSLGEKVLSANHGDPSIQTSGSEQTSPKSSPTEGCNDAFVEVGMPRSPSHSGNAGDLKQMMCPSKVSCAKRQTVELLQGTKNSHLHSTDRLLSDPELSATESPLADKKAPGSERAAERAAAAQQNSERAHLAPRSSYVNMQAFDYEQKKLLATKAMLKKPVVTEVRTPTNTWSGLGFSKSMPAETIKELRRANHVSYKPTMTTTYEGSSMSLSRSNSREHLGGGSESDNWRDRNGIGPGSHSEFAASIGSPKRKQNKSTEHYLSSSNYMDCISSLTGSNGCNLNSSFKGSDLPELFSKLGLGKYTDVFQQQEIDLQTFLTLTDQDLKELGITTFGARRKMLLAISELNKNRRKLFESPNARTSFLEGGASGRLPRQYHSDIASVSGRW
Sequence of UniProt Q9NVP2 (Q9NVP2 whole entry, looked up): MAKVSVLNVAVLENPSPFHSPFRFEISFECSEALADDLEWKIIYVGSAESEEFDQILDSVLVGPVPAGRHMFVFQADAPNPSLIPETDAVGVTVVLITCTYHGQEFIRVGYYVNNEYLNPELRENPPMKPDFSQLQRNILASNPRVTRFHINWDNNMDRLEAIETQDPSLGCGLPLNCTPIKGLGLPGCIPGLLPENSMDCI
Sequence of UniProt Q9H6K4 (Q9H6K4 whole entry): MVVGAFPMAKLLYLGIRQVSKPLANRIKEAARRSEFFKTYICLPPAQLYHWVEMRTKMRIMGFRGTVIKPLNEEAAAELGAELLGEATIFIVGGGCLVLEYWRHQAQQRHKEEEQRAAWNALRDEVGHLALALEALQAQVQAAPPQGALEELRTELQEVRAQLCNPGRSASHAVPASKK
Sequence of UniProt Q9Y496 (Q9Y496 whole entry): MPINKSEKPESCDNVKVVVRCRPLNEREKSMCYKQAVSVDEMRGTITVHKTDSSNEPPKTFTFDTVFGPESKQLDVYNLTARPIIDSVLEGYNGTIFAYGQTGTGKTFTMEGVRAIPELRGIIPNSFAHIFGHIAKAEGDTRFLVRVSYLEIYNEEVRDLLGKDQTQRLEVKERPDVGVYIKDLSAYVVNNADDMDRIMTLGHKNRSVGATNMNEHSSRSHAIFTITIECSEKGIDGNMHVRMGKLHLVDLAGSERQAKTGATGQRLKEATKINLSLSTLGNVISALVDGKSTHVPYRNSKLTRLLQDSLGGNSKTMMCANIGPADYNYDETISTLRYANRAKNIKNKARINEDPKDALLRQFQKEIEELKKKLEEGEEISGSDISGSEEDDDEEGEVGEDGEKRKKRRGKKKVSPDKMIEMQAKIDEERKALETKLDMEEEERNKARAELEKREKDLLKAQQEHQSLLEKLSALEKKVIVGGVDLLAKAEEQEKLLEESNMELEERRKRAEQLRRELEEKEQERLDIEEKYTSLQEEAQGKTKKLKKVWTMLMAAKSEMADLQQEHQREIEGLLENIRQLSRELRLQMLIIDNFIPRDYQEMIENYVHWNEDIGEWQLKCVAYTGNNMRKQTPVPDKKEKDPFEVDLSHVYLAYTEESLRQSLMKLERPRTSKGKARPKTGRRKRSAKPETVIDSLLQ
Sequence of UniProt Q9NVV4 (Q9NVV4 whole entry, looked up): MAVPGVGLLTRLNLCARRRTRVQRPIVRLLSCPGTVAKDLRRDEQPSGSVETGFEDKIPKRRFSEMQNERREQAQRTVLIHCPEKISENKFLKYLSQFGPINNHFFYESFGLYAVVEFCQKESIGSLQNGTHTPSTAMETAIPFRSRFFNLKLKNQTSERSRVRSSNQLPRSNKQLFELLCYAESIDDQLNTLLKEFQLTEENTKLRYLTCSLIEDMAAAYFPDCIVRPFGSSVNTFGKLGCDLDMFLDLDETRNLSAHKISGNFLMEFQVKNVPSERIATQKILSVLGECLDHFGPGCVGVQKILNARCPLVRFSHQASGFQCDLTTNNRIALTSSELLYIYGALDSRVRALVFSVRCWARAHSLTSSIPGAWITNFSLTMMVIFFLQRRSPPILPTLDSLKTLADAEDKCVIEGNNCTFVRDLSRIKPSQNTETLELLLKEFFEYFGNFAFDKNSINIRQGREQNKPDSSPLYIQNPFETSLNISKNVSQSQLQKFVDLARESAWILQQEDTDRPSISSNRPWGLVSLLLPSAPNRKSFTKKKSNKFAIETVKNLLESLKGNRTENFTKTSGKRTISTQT
Sequence of UniProt Q9UJW0 (Q9UJW0 whole entry, looked up): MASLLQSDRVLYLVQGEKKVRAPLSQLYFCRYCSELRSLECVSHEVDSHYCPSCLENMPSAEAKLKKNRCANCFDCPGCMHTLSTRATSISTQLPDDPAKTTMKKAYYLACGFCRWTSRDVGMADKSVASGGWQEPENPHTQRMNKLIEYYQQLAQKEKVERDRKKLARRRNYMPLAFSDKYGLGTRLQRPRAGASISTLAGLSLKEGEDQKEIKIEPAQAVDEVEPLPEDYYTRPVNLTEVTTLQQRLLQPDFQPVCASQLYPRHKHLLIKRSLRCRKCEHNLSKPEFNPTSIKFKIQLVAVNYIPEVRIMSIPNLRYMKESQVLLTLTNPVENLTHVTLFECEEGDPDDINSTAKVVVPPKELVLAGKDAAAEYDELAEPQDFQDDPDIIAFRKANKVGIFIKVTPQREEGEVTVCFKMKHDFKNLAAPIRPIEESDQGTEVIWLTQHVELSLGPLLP
Sequence of UniProt Q9Y2Q3 (Q9Y2Q3 whole entry): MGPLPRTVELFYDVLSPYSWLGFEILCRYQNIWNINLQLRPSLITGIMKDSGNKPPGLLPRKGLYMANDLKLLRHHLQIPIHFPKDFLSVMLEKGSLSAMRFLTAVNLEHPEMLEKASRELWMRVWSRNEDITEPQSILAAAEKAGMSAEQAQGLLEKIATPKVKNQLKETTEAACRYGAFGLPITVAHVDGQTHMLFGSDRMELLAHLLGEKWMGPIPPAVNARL

log2 ratio of iodoacetamide-alkyne labeling, active:
UniProt Q9BVS4_C449 1.18
NOL6 C1034 (UniProt Q9H6R4) 1.81
UBE2O C406 (UniProt Q9C0C9) 1.46
AGTPBP1 C567 (UniProt Q9UPW5) 1.18
CPSF2 C765 (UniProt Q9P2I0) 1.01
GPHN C293 (UniProt Q9NQX3) 1.12
ATXN10 C354 (UniProt Q9UBB4) 1.32
KCTD3 C606 (UniProt Q9Y597) 1.08
FAM83D C19 (UniProt Q9H4H8) 1.11
UniProt Q9UBD5_C158 1.13
ASF1B C172 (UniProt Q9NVP2) 1.22

log2 ratio of iodoacetamide-alkyne labeling, inactive:
TNKS1BP1 C1296 (UniProt Q9C0C2) 0.451
BICC1 C621 (UniProt Q9H694) 0.525
RNPEP C181 (UniProt Q9H4A4) 0.0149
ANAPC1 C1412 (UniProt Q9H1A4) 0.0508
STRAP C305 (UniProt Q9Y3F4) 0.0837
MBD1 C57 (UniProt Q9UIS9) 0.0108
RBM27 C776 (UniProt Q9P2N5) 0.232
MRPS18C C90 (UniProt Q9Y3D5) 0.167
GSTK1 C176 (UniProt Q9Y2Q3) 0.387
UBE2O C598 (UniProt Q9C0C9) 0.166
UniProt Q9NRP4_C80 0.483
POLDIP2 C143 (UniProt Q9Y2S7) 0.786
UniProt Q9NWY4_C17 0.873
AIM1 C976 (UniProt Q9Y4K1) 0.347
MTPAP C242 (UniProt Q9NVV4) 0.146
STX8 C14 (UniProt Q9UNK0) -0.148
KIF3A C621 (UniProt Q9Y496) 0.962
C11orf68 C222 (UniProt Q9H3H3) 0.528
MRPS7 C152 (UniProt Q9Y2R9) -0.102
OPA3 C164 (UniProt Q9H6K4) 0.331
NFU1 C213 (UniProt Q9UMS0) 0.895
FANCI C56 (UniProt Q9NVI1) 0.281
DCTN4 C41 (UniProt Q9UJW0) 0.309
UniProt Q9Y312_C156 0.41
UniProt Q9Y2D5_C296 0.394
TCAF1 C488 (UniProt Q9Y4C2) 0.36
TLN1 C2243 (UniProt Q9Y490) 0.0807
DIS3 C213 (UniProt Q9Y2L1) 0.313
FAM120A C279 (UniProt Q9NZB2) -0.00137

Reference: the supplement of paper PMC11006884
